From PubChem
Rows were chosen to be rich in hits. Some 2% of all compounds tested hit in one or more screens of this group.
CCHF vOTU inh: CCHFV vOTU protease inhibition. Pep-AMC fluorescence. inhibition, % at 11.5 µM. actives 0.55% (n = 370,000). AID 651958; in the data active means inhibition above about 30%; further: 0% = vehicle wells with enzyme and 100% = no enzyme wells
PrPC surface inh: inhibitors of human cell surface prion protein PrPC | P04156 | TR-FRET read-out | inhibition, % at 13.8 µM | actives 0.43% (n = 370,000) | AID 720596; in the data active means inhibition above about 24%; further: 0% = median of the test wells and 100% = reference compound wells
PfHsp40 rescue: rescue of PfHsp40-mediated yeast toxicity. S. cerevisiae expressing PfHsp40, growth rescue, ATP luminescence. growth rescue, % at 12.5 µM. actives 0.68% (n = 340,000); in the data active means growth rescue above about 28%, passing the limit was not always enough;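 further: yeast W303a lacking pdr1 and pdr3 grown in galactose medium; growth measured after three days at 30 °C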
Yp Topo-I inh: blocks Yersinia pestis topoisomerase I activity; Y. pestis Topo-I cleavage product accumulation, plate reader; activity, % at 10 µM; actives 0.064% (n = 360,000); in the data active means activity above about 50%, passing the limit was not always enough
BJeLR viability: BJeLR cell viability loss; BJeLR (HRASV12) viability, CellTiter-Glo ATP luminescence, 48 h; inhibition, % (no concentration beside the values); actives 0.17% (n = 300,000); in the data active means inhibition above about 50%
PrP 5UTR inh: suppresses PrP 5' UTR mRNA reporter expression. cell-based PrP 5' UTR mRNA reporter, plate reader. inhibition, % (test concentration not listed). actives 0.35% (n = 340,000). AID 488862; in the data active means inhibition above about 52%; further: 0 = median of the neutral control wells
Active calls of the source: *; x = no result shown.

SMILES | CCHF vOTU inh | PrPC surface inh | PfHsp40 rescue | Yp Topo-I inh | BJeLR viability | PrP 5UTR inh
COc1cccc(/C=C2\CC3(OC(=O)C4CCCC4)CCCN2C3)c1 (stereo not drawn) | 3 | -4 | x | x | x | x
COC(=O)C1=C(C)N(Cc2ccccc2C(F)(F)F)C(=NCc2ccccc2C(F)(F)F)NC1c1cccc(C(F)(F)F)c1 (stereo not drawn) | 16 | 5 | x | x | x | x
CCc1c(C2(O)CCCCC2)[nH]c2ccc(C(F)(F)F)cc12 | 3 | 2 | 351* | -18 | 11 | -28
Cc1nn(-c2ccccc2)c2sc(C(=O)NCCc3ccc(Cl)cc3)cc12 | 0 | 3 | x | x | x | x
CC1(C)CC(=O)C=C(Nc2ccccc2NC(=O)c2ccc(F)cc2F)C1 | -2 | -2 | x | x | x | x
O=S(=O)(Nc1ccc(-n2cccc2)cc1)c1ccc(Cl)c(Cl)c1 | 6 | -1 | 66* | -8 | -8 | -34
CC1Oc2cc3oc4c(O)c(O)ccc4c(=O)c3c(O)c2C1(C)C (stereo not drawn) | x | x | 335* | -16 | 32 | -43
N#C/C(=C(/O)COc1ccccc1)c1nnc2n1CCCCC2 | 16 | 4 | 31* | -6 | 13 | -14
COc1cc(C=O)cc(OC)c1OS(=O)(=O)c1ccc(NC(C)=O)cc1 | -6 | 5 | 0 | 0 | 0 | -23
COC(=O)Cc1cc(=O)n(-c2ccccc2)[nH]1 | -7 | -4 | 51* | 4 | -2 | -11
CN(C(=O)Nc1ccccc1)C1CCS(=O)(=O)C1 (stereo not drawn) | 5 | -6 | -1 | 4 | 4 | -8
OCC12COC(c3ccccc3)N1C(c1ccccc1)OC2 (stereo not drawn) | 1 | -3 | -1 | 3 | 16 | 6
C=CCN(c1ccccc1)S(=O)(=O)c1cccc(C(=O)O)c1 | 21 | 1 | 0 | 0 | -19 | -7
CCOc1ccc2c(c1)C(=O)c1cc(OCC(=O)O)ccc1-2 | -8 | 3 | 0 | -6 | -9 | -7
O=C(CCl)N(CCCNC(=O)C(F)(F)F)c1ccc([N+](=O)[O-])cc1 | -8 | -17 | 0 | 4 | 116* | 5
COc1cccc(CNC(=O)[C@H]2CCCN2C(=O)[C@H]2CCCN2S(=O)(=O)c2cccc(C)c2)c1 | -5 | -5 | x | x | x | x
O=C(N/N=C/C(Cl)=C/c1ccc([N+](=O)[O-])cc1)C(=O)Nc1ccc(C(=O)O)cc1 | -2 | -18 | 85* | 3 | -1 | -7
Cc1nn(CCC(=O)NNC(=O)Nc2ccccc2F)c(C)c1[N+](=O)[O-] | -6 | -2 | x | x | x | x
Cc1nn(C(C)(C)C)c(OC(=O)c2cccs2)c1S(=O)(=O)c1ccccc1 | -1 | -4 | 67* | 9 | 2 | -9
COC(=O)[C@]12CCCCC=C1N(Cc1ccc(OC)cc1)C(=O)[C@@H]2CC(=O)N1CCN(C(=O)c2ccco2)CC1 | -1 | 3 | x | x | x | x
CCSc1n[nH]c(=O)n1C | 20 | -5 | x | x | x | x
COc1ccccc1-c1sc2cc3c(cc2c1-c1ccc(OCCN2CCCCC2)cc1)OCO3 | 8 | 4 | 43* | -5 | x | -23
CC(C)(C)NC(=S)N/N=C/c1c(Cl)cccc1Cl | -4 | 10 | 0 | 9 | -7 | 0
Clc1c(Cl)c(Cl)c2n[nH]nc2c1Cl | 5 | -3 | 59* | 3 | 4 | -28
COc1cccc(Nc2nc(-c3ccccc3)nc3ccccc23)c1 | -4 | 6 | 38* | -33 | -7 | 11
SMILES | CCHF vOTU inh | PrPC surface inh | PfHsp40 rescue | Yp Topo-I inh | BJeLR viability | PrP 5UTR inh
O=C(COC(=O)C1CCN(c2ccc(C(F)(F)F)cn2)CC1)c1ccccc1Cl | -1 | 9 | 1 | 52* | 4 | -21
COc1cc(/C=C/[N+](=O)[O-])ccc1OC(=O)c1cc2ccccc2oc1=O | 5 | -9 | 118* | 1 | 20 | -17
OCC12CO[C@@H]3c4ccccc4[C@H](OC1)N32 (stereo partly drawn) | 18 | 5 | 45* | 0 | -4 | -9
CCOP(=O)(OCC)c1ccc2c(c1)C(=O)c1ccccc1-2 | x | -2 | x | x | x | x
Cc1ccc(N2C(=O)c3ccccc3C2O)nc1 (stereo not drawn) | x | x | x | x | 70* | x
CC(=NCCO)c1c(O)n(C2CCCCC2)c(=O)[nH]c1=O | 2 | -2 | 0 | -3 | 3 | -9
O=C(c1ccc(C(=O)N2CCCc3ccccc32)s1)N1CCCc2ccccc21 | -4 | -4 | 51* | 18 | 2 | -17
CC1SCC(=NOCc2c(Cl)cccc2Cl)CS1 (stereo not drawn) | -12 | -5 | 59* | 4 | -8 | -19
